Test results from PubChem BioAssay (EPA / NIEHS).
Values joined by “and” are separate entries in the source; they are usually repeats but may differ in a detail not shown here. Equal entries are not always repeated. More than one record can exist for a structure, and the calls need not agree. Active and inactive are the calls of the source. How the source made its calls: active means hit-call score of the fitted dose curve at least 0.9, where 1 is the maximum; inactive means score below 0.9.

What was measured:
[1] = read-out: Urokinase-type plasminogen activator receptor (uPAR), PLAUR (gene 5329); assay: BSK_BE3C_uPAR: BioMAP Diversity Plus: BE3C Assay for Urokinase-type plasminogen activator receptor (uPAR) Biomarker Activity (AID 2283039); conditions: primary human bronchial epithelial cells; actives raise or lower the signal;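 further: uPAR protein level measured by ELISA on the cells; cells exposed to compound for one day before measurement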
How it was run: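 Primary human bronchial epithelial cells dosed for 24 h; uPAR quantified by ELISA with bidirectional fitting against DMSO. Overt cytotoxicity assessed in parallel cultures by SRB total-protein staining (0.1% SRB, 560 nm).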

[2] = read-out: Interleukin-6 (IL6), IL6 (gene 3569); assay: BSK_CASM3C_IL6: BioMAP Diversity Plus: CASM3C Assay for Interleukin-6 (IL6) Biomarker Activity for (AID 2283040); conditions: primary human coronary artery smooth muscle cells; actives raise or lower the signal
[3] = read-out: Tissue plasminogen activator (tPA), PLAT (gene 5327); assay: BSK_BE3C_tPA: BioMAP Diversity Plus: BE3C Assay for Tissue plasminogen activator (tPA) Biomarker Activity (AID 2283041); conditions: primary human bronchial epithelial cells; actives raise or lower the signal;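 on outcome: tPA level quantified by ELISA one day after compound addition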
How it was run: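 Primary human bronchial epithelial cells in the BE3C system, exposed to compound for 24 h. tPA was quantified by ELISA; DMSO served as baseline, with gain or loss of signal fitted. Cytotoxicity checked in parallel cultures by SRB total-protein staining.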

[4] = read-out: Interleukin-8 (IL8), CXCL8 (gene 3576); assay: BSK_CASM3C_IL8: BioMAP Diversity Plus: CASM3C Assay for Interleukin-8 (IL8) Biomarker Activity (AID 2283042); conditions: primary human coronary artery smooth muscle cells; actives raise or lower the signal;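 further: IL-8 protein level quantified by ELISA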
[5] = read-out: Human Leukocyte Antigen - DR isotype (HLADR), HLA-DRA (gene 3122); assay: BSK_CASM3C_HLADR: BioMAP Diversity Plus: CASM3C Assay for Human Leukocyte Antigen - DR isotype (HLADR) Biomarker Activity (AID 2283043); conditions: primary human coronary artery smooth muscle cells; actives raise or lower the signal;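 further: cell-surface HLA-DR protein level quantified by ELISA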
[6] = read-out: Macrophage colony-stimulating factor (MCSF), CSF1 (gene 1435); assay: BSK_CASM3C_MCSF: BioMAP Diversity Plus: CASM3C Assay for Macrophage colony-stimulating factor (MCSF) Biomarker Activity (AID 2283044); conditions: primary human coronary artery smooth muscle cells; actives raise or lower the signal;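 further: M-CSF protein amount quantified by ELISA after 24 h exposure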
[7] = read-out: Low-density lipoprotein receptor (LDLR), LDLR (gene 3949); assay: BSK_CASM3C_LDLR: BioMAP Diversity Plus: CASM3C Assay for Low-density lipoprotein receptor (LDLR) Biomarker Activity (AID 2283045); conditions: primary human coronary artery smooth muscle cells; actives raise or lower the signal;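 further: LDLR protein level on the cell surface quantified by ELISA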
[8] = read-out: Monocyte Chemoattractant Protein-1 (MCP1), CCL2 (gene 6347); assay: BSK_CASM3C_MCP1: BioMAP Diversity Plus: CASM3C Assay for Monocyte Chemoattractant Protein-1 (MCP1) Biomarker Activity (AID 2283046); conditions: primary human coronary artery smooth muscle cells; actives raise or lower the signal;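 further: MCP-1 level quantified by ELISA 24 h after dosing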
[9] = BSK_CASM3C_Proliferation: Cell Proliferation Assessment in the BioMAP Diversity Plus: CASM3C Assay (AID 2283047); conditions: primary human coronary artery smooth muscle cells;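 further: sulforhodamine B total protein stain as relative cell number at 560 nm; sub-confluent cells exposed 48 h before staining; fitted both ways against DMSO so gain or loss of cell number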
[10] = read-out: Monokine induced gamma interferon (MIG), CXCL9 (gene 4283); assay: BSK_CASM3C_MIG: BioMAP Diversity Plus: CASM3C Assay for Monokine induced gamma interferon (MIG) Biomarker Activity (AID 2283048); conditions: primary human coronary artery smooth muscle cells; actives raise or lower the signal;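 further: MIG protein level measured by ELISA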

Structure (SMILES)	outcome [1]	outcome [2]	outcome [3]	outcome [4]	outcome [5]	outcome [6]	outcome [7]	outcome [8]	outcome [9]	outcome [10]	AC50 [8]	AC50 [5]	AC50 [6]	AC50 [9]	AC50 [10]	AC50 [3]	AC50 [7]	AC50 [2]
CCOC(=O)c1ccccc1C(=O)OCC	inactive	inactive	inactive	inactive	inactive	inactive	inactive	inactive	inactive	inactive								
CCOP(=S)(OCC)SCSc1ccc(Cl)cc1	inactive	inactive	inactive	inactive	inactive	inactive	inactive		inactive	inactive	0.272 µM (active)							
O=C(O)C(Cl)Cl	inactive	inactive	inactive	inactive	inactive	inactive	inactive	inactive	inactive	inactive								
c1cc2c3c(cccc3c1)CC2	inactive	inactive	inactive	inactive	inactive	inactive	inactive	inactive	inactive	inactive								
OCC(F)(F)OC(F)(F)C(F)(F)OC(F)(F)C(F)(F)OC(F)(F)F	inactive	inactive	inactive	inactive	inactive	inactive	inactive	inactive		inactive	47.3 µM (active)	48.6 µM (active)	17.5 µM (active)	18.7 µM (active) and 28.5 µM (active)	30 µM (active)			
CCOP(=S)(Oc1ccc([N+](=O)[O-])cc1)c1ccccc1 (configuration not stated)	inactive	inactive		inactive		inactive		inactive		inactive		14.2 µM (active)		20 µM (active)		2.17 µM (active)	20 µM (active)	
CCOP(=S)(OCC)SCn1nnc2ccccc2c1=O	inactive	inactive	inactive	inactive	inactive	inactive		inactive		inactive				20 µM (active)			32.3 µM (active)	
OCC(F)(F)OC(F)(F)C(F)(F)OC(F)(F)CO	inactive	inactive	inactive	inactive	inactive	inactive	inactive	inactive	inactive	inactive								
CCCCc1ccccc1	inactive	inactive	inactive	inactive	inactive	inactive	inactive	inactive	inactive	inactive								
O=P(Oc1ccccc1)(Oc1ccccc1)Oc1ccccc1	inactive	inactive	inactive	inactive	inactive	inactive		inactive		inactive				26 µM (active)			29.5 µM (active)	
C=CC(=O)OCC(F)(F)C(F)F	inactive	inactive	inactive	inactive			inactive	inactive				36.3 µM (active) and 38.8 µM (active)	30 µM (active) and 18.2 µM (active)	30 µM (active)	30 µM (active) and 16.9 µM (active)	14.9 µM (active)		22.9 µM (active)
COP(=O)(CCC(=O)NCO)OC	inactive	inactive	inactive	inactive	inactive	inactive	inactive	inactive	inactive	inactive		0.3 µM (active)						1.56 µM (active)
COC(=O)C(F)(F)C(F)(F)OC(F)(C(F)(F)F)C(F)(F)OC(F)=C(F)F (configuration not stated)	inactive	inactive	inactive	inactive	inactive	inactive	inactive	inactive	inactive	inactive								
O=C(O)C(F)(OC(F)(F)C(F)(F)C(F)(F)F)C(F)(F)F (configuration not stated)	inactive	inactive	inactive	inactive	inactive	inactive	inactive	inactive	inactive	inactive			0.218 µM (active)	5.17 µM (active)				
CSC(C)(C)C=NO	inactive	inactive	inactive	inactive	inactive	inactive	inactive	inactive	inactive	inactive								
c1nc[nH]n1	inactive	inactive	inactive	inactive	inactive	inactive	inactive	inactive	inactive	inactive								
CCOP(=S)(OCC)SCS(=O)(=O)CC	inactive	inactive	inactive	inactive	inactive	inactive	inactive	inactive	inactive	inactive								
c1ccc2c(c1)sc1ccccc12	inactive	inactive	inactive	inactive	inactive	inactive	inactive	inactive	inactive	inactive								
O=C(O)C(F)(F)OC(F)(F)C(F)(F)OC(F)(F)F	inactive	inactive	inactive	inactive	inactive	inactive	inactive	inactive	inactive	inactive	1.03 µM (active)				1.17 µM (active)			
